# Laboratory results reported in PubChem BioAssay AID652048 (National Center for Advancing Translational Sciences (NCATS), 2013).
# The campaign covered roughly 410,000 compounds. About 2,400 (0.59%) were called active. Many of the other results were omitted from the sample, so actives are more common in it than they were. Unmarked numbers belong to inactive results. Rule as the data show it: active = max activation above about 30%; inactive = the rest.
# Target: D(3) dopamine receptor (Homo sapiens) (UniProt P35462)
# Experiment: qHTS of D3 Dopamine Receptor Agonist: qHTS; also: 0% is about no effect
# Settings: D3R DiscoveRx beta-arrestin cells, luminescence, 90 min; active compounds read high
# Procedure, shortened: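 Agonist mode: compounds and dopamine controls were applied to plated cells for 90 min at 37 degrees C after an overnight attachment at 1500 cells/well. Luminescent read-out followed 30 - 60 minutes at room temperature with DiscoveRx detection reagent.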
# D(3) dopamine receptor (Homo sapiens), sequence (P35462 whole entry, looked up): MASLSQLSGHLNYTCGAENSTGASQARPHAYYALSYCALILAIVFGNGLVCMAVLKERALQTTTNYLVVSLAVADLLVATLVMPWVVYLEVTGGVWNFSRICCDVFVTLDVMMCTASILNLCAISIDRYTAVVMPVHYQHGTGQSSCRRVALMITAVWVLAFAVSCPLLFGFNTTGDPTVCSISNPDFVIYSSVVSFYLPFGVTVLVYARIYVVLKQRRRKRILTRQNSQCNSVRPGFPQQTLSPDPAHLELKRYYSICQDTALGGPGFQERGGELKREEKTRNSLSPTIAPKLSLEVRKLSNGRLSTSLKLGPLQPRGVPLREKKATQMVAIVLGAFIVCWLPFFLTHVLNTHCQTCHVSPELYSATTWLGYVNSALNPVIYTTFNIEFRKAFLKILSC
row,Compound,max activation
1,CC(=O)Oc1ccccc1C(=O)Nc1ncc([N+](=O)[O-])s1,6.84%
2,COc1cccc2c1cc1c(=O)n(CC(=O)N3CCN(c4cccc(Cl)c4)CC3)nc(C)n12,9.45%
3,CNC(=O)c1[nH]cnc1C(=O)N[C@@H](CC(C)C)C(=O)OCc1ccccc1,15.1%
4,COCc1cccc(-c2csc(C(O)c3ccc(F)cc3)n2)c1 (centres undefined),-13.4%
5,COc1ccc(N2CCN(C(=O)CSCc3nc(-c4ccccc4Cl)oc3C)CC2)cc1,13.9%
6,COc1cccc(C(=O)Nc2c3c(nn2-c2cccc(C)c2C)CS(=O)(=O)C3)c1OC,-20.8%
7,Cc1cc(/C=C2/SC(=O)N(CC(=O)N3CCCC3)C2=O)ccc1N1CCOCC1,-0.0029%
8,CSc1ccc(CCNC(=O)C2CCN(c3nnc(-n4cccc4)s3)CC2)cc1,-2.44%
9,NS(=O)(=O)c1ccc(NC(=O)/C=C/c2ccccc2Cl)cc1,2.71%
10,CCOc1cc(/C=C(\C#N)C(=O)Nc2ccccc2C)ccc1OCc1cc(=O)n2nc(CC)sc2n1,-12.7%
11,COc1ccccc1NC(=O)c1oc2ccccc2c1NC(=O)C(C)C,2.74%
12,COc1ccc(C(=O)NC2CC2)cc1OC1CCN(C/C=C/c2ccccc2)CC1,-13.2%
13,CC(C)(C)OC(=O)N1CCN(C(=O)c2[nH]c(C(F)(F)F)nc2-c2ccccc2)CC1,-1.11%
14,Cc1ccc(N(Cc2ccc(C(=O)Nc3ccccc3C(=O)NCc3ccco3)cc2)S(C)(=O)=O)cc1C,33.8% (active)
15,O=C(CCC1N=C2c3ccccc3N=C(SCc3ccccc3F)N2C1=O)NCCc1ccccc1 (centres undefined),5.62%
16,COC(=O)C1[C@H]2SC(C)(C)C(C(=O)OC)N2C(=O)N1Cc1nc2ccccc2s1 (some centres undefined),37.5% (active)
17,CCn1cc(C(=O)NCCc2ccccc2)c(=O)c2cc(S(=O)(=O)N3CCCCCC3)ccc21,-2.07%
18,COc1ccccc1-n1c(-c2ccc(C)cc2)cn2c3c(=O)n(C)c(=O)n(C)c3nc12,-0.938%
19,CCCS(=O)(=O)c1ncc(Cl)c(C(=O)Nc2scc(-c3ccccc3)c2C(=O)OCC)n1,-8.93%
20,CCn1cc(C(=O)N(C)Cc2ccccc2)c(=O)c2cc(S(=O)(=O)N3CCCCCC3)ccc21,3.05%
21,COCOc1cc(O)c(C(=O)/C=C/c2ccc(OCOC)c(OCOC)c2)c(OCOC)c1,32% (active)

row,Compound,max activation
1,Cc1cccc(OCC(O)CN2CCN(CCN3C(=O)c4cccc5cccc(c45)C3=O)CC2)c1C (centres undefined),-7.59%
2,COC(=O)c1c(NC(=O)CCCOc2ccccc2)sc2c1CCC(C)C2 (centres undefined),4.8%
3,CSCCC(NS(=O)(=O)c1ccc(C)cc1)C(=O)N1CCCC1 (centres undefined),-0.577%
4,COc1cc(NS(=O)(=O)c2cccs2)cc(OC)c1,-2.4%
5,CC1CCN(C(=O)COC(=O)c2cc(=O)[nH]c3ccccc23)CC1,-2.85%
6,Cc1ccnc(SCCn2c(Br)nc3c2c(=O)[nH]c(=O)n3C)n1,5.98%
7,O=C(CSc1nnc(Cn2cnc3ccccc32)o1)c1ccccc1,2.49%
8,COc1ccc(N)cc1NC(=O)CN1CCOCC1,3.16%
9,COc1ccc(C(=O)NC2CCCc3c2cnn3-c2cccc(C)c2C)c(OC)n1 (centres undefined),48.2% (active)
10,CCCCN(CC)CCCNC(=O)c1nn(C)c2c1CS(=O)(=O)c1ccccc1-2,31.8% (active)
11,COc1cc2ccccc2cc1C(=O)Nc1ccc(NC(=O)c2cccs2)cc1,30% (active)
12,COc1c(C)cc(C(=O)C2CCCN(S(=O)(=O)c3c(C)noc3C)C2)cc1C (centres undefined),32.6% (active)
13,COC(=O)c1ccc2nc(-c3ccc(C)cc3)c(Cc3ccc(OC)cc3C)n2c1,-2.45%
14,O=C(Cn1nnc(-c2ccccc2)n1)NC(=O)NC1CCCC1,4.92%
15,CC(O)COc1ccccc1 (centres undefined),8.58%
16,O=C1CCN(CCc2ccccc2)CCN1CCOc1ccccc1,-27.1%
17,CC(C)(C)OC(=O)CNC(=O)c1[nH]cnc1C(=O)N[C@@H](CCCCN)C(=O)OC(C)(C)C,0%
18,O=C(O)CCCCC(=O)O,2.29%
19,Cc1cccc(C(=O)OCC(=O)Nc2sccc2C(N)=O)c1C,3.92%
20,Cc1ccc(S(=O)(=O)C(C#N)c2nc3ccccc3nc2N2CCCC2)cc1C (centres undefined),44.8% (active)
21,Cc1cc(C(=O)Nc2cccc(C(F)(F)F)c2)c2c(C)nn(-c3cccc(F)c3)c2n1,8.25%

row,Compound,max activation
1,COc1ccc(C2(C#N)CCC(C(=O)O)CC2)cc1OC1CCCC1 (centres undefined),-0.732%
2,COc1cccc(CNC(=O)CCc2nc(-c3ccc(C)cc3)no2)c1,-0.491%
3,CCCCOc1ccc(-c2ncc(C(=O)OCC)c(N)n2)cc1,85% (active)
4,Cc1cc(C)cc(NS(=O)(=O)c2ccc(-c3cc(C)no3)s2)c1,-10.7%
5,Oc1ccc(-c2nc3ccc(Cl)cn3c2Nc2ccc3c(c2)OCO3)cc1,6.89%
6,CCN1CCN(C(=O)N[C@@H](C(=O)N[C@@H]2C(=O)N3[C@@H]2SC(C)(C)[C@H]3C(=O)O)c2ccccc2)C(=O)C1=O,-1.19%
7,COC(=O)c1ccc(NC(=O)c2cc(S(=O)(=O)N3CCC(C)CC3)cn2C)cc1,-4.24%
8,O=S(=O)(c1ccc(OCC(O)CN2CCN(c3ccccc3Cl)CC2)cc1)N1CCOCC1 (centres undefined),7.66%
9,CCc1ccccc1NC(=O)CSc1nc(C)c(C(=O)Nc2ccccc2)c(-c2ccc(Cl)cc2)c1C#N,3.31%
10,CCc1ccc(C(=O)NC(=S)Nc2ccccc2N2CCOCC2)cc1,-1.31%
11,Cc1nn2c(=O)cc(COC(=O)CNC(=O)c3ccc(F)cc3)nc2s1,-2.47%
12,COc1cccc(OC)c1OCCN1CCN(C(=O)c2ccco2)CC1,73.2% (active)
13,COC(=O)c1ccc(OC(=O)c2nn(C)cc2Cl)c(OC)c1,1.35%
14,CCOCCc1nn2c(=O)cc(COC(=O)CNC(=O)c3ccc(C(C)(C)C)cc3)nc2s1,6.28%
15,COc1cc(OC)cc(C(=O)NCC(=O)N2CCCCCCC2)c1,-0.951%
16,CCC(=O)N1CCc2cc(S(=O)(=O)NC(Cc3ccccc3)C(=O)NCc3ccc(C)cc3)ccc21 (centres undefined),3.11%
17,COc1ccc(-c2nc3sc(CCNS(=O)(=O)c4ccc(F)c(C)c4)c(C)n3n2)cc1,6.72%
18,Cc1c(NS(=O)(=O)c2cccc(C(=O)Nc3ccc(SC(F)F)cc3)c2)c(=O)n(-c2ccccc2)n1C,33.5% (active)
19,Oc1c(C(c2ccccc2Cl)N2CCOCC2)sc2nc(-c3ccco3)nn12 (centres undefined),-18%
20,Cc1c(OC(C)C(=O)NCC2CCC(C(=O)O)CC2)ccc2c1oc(=O)c1ccccc12 (centres undefined),-0.808%
21,O=C(CCSCc1ccccc1F)N1CCN(c2ccc(Cl)cc2)CC1,57.2% (active)

row,Compound,max activation
1,CC(C)(C)C(=O)OCc1nc(-c2ccc(O)c(O)c2)cs1,117% (active)
2,Cc1ccccc1CNC(=O)c1cccc(NC(=O)c2nsc3ccccc23)c1,8.47%
3,Cc1ccc(Cl)cc1N1CCN(C(=O)c2cccn3c(=O)c4cc(Cl)ccc4nc23)CC1,1.63%
4,Cc1ccc(C(=O)OCC(=O)NC2CCCCCCC2)cc1C,1.29%
5,CCc1ccc(S(=O)(=O)Nc2cc3c(cc2N2CCCCC2)n(C)c(=O)c(=O)n3C)cc1,33.6% (active)
6,NC(=O)C(=O)N/N=C/c1ccc([N+](=O)[O-])o1,-13.9%
7,CCN(C(=O)c1sc2cc(OC)ccc2c1Cl)c1ccccc1,-6.98%
8,Cn1nnc2c(N3CCN(c4ccccc4)CC3)ncnc21,1.99%
9,Cn1c(=O)c2c(nc(Br)n2CCSc2nc3ccccc3o2)n(C)c1=O,4.26%
10,CS(=O)(=O)N(Cc1ccc(Cl)cc1)c1ccc(C(=O)NCCSCc2ccco2)cc1,0.47%
11,Cc1ccc(OCC(=O)Nc2ccc(OCc3cc(=O)n4c(C)csc4n3)cc2)cc1C,4.15%
12,CCOc1ccc(S(=O)(=O)c2cn(Cc3ccccc3)c3ccc(OCC)cc3c2=O)cc1,6.37%
13,Cc1ccc(CNC(=O)Cc2cn(C)c3ccccc23)cc1,-3.47%
14,Cc1c(CC(=O)N2CCN(C(=O)C3COc4ccccc4O3)CC2)c(=O)oc2c(O)c(O)ccc12 (centres undefined),40.6% (active)
15,CC(C)CCNC(=O)c1cccnc1Sc1ccccc1,-0.291%
16,COc1ccc(-c2cc(-c3nc(-c4cc(OC)c(OC)c(OC)c4)no3)[nH]n2)c(OC)c1,5.61%
17,CCOc1ccc(-c2cc3c(=O)n(CC(=O)NCc4ccc(OC)cc4)ccn3n2)cc1,-2.91%
18,CCCCC(CC)CNC(=O)C1CCN(S(=O)(=O)c2cccc3nsnc23)CC1 (centres undefined),-12.4%
19,CCOC(=O)c1cc(OC(=O)c2ccccc2Cl)n(-c2ccccc2)n1,-8.96%
20,Fc1ccc2[nH]c3c(N4CCSCC4)ncnc3c2c1,42.3% (active)
21,COc1ccc(OC)c(CCNC(=O)c2nn(C)c3c2CS(=O)(=O)c2ccccc2-3)c1,2.65%
